From PubChem BioAssay (NCI) come the findings set out here.

The panel holds about 83,000 compounds, 20% with a hit somewhere; the sample as a whole holds those more often.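 Assay: single dose, 48 h. Readout: percent growth (0 = no net growth; negative = cell death). Active: <10.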 Values without a mark were called inactive. Active and inactive are the calls of the source.

Among the test systems are NCI-H226 lung; NCI-H322M lung; HOP-62 NSCLC; NCI-H460 lung; HOP-92 NSCLC; NCI-H522 lung; A549/ATCC NSCLC; 786-0 renal; COLO 205 colon; DU-145 prostate; K-562 leukemia; MALME-3M melanoma; MDA-MB-231 breast; RXF 393 renal; SF-268 CNS; SF-295 CNS; SF-539 CNS; UACC-257 melanoma; M14 melanoma.
What all share (test): NCI-60 one-dose screen, 48 h (100 = growth as untreated, 0 = no growth, -100 = all killed)
Conditions in all cases: 10 µM unless noted

On to `CC1=C/C(=N\N=C2/C=C(C)CC(C)(C)C2)CC(C)(C)C1`, for which the growth with NCI-H226 lung is 106%; with NCI-H322M lung, 92.7%; in the experiment on HOP-62 NSCLC, 90.9%; in the experiment with NCI-H460 lung, 104%; with HOP-92 NSCLC, 92.3%; with NCI-H522 lung it was 81.4%. Moreover, the growth with A549/ATCC NSCLC was 88.6%; in the experiment on 786-0 renal it was 102%; in the experiment on COLO 205 colon, 119%; in the experiment with DU-145 prostate, 105%; in the experiment with K-562 leukemia, 86.9%; with MALME-3M melanoma, 96.4%. In addition, the growth in the experiment on MDA-MB-231 breast was 106%; in the experiment on RXF 393 renal, 114%; in the experiment with SF-268 CNS, 93.4%; in the experiment with SF-295 CNS, 102%; with SF-539 CNS, 105%; with UACC-257 melanoma, 90.2%. In addition, the growth in the experiment with M14 melanoma is 103%.
Regarding `O=S(=O)(O)c1ccc(N=NSc2ccc3ccccc3c2)cc1`, the growth in the experiment with NCI-H226 lung was 106%; in the experiment with NCI-H322M lung it was 92.8%; in the experiment on HOP-62 NSCLC it was 108%; in the experiment on NCI-H460 lung it was 98.1%; in the experiment on HOP-92 NSCLC, 86.4%; in the experiment on NCI-H522 lung, 97%. Moreover, the growth was 100% in the experiment with A549/ATCC NSCLC; 102% with 786-0 renal; 108% in the experiment with COLO 205 colon; 103% in the experiment with DU-145 prostate; 118% with K-562 leukemia; 92.3% in the experiment on MALME-3M melanoma. In addition, the growth was 102% in the experiment on MDA-MB-231 breast; 117% with RXF 393 renal; 98.8% with SF-268 CNS; 97.4% in the experiment with SF-295 CNS; 100% in the experiment on SF-539 CNS; 113% in the experiment with UACC-257 melanoma. For the same compound, the growth in the experiment with M14 melanoma was 92.9%.
With `N#Cc1ccc(N2Cc3cc(Cl)ccc3OC3=C2C(=O)N(Cc2ccc(F)cc2)C3=O)cc1`, the growth was 92.6% in the experiment with NCI-H226 lung; 96.3% with NCI-H322M lung; 52% in the experiment with HOP-62 NSCLC; 23.6% in the experiment on NCI-H460 lung; -64.1% (active) in the experiment on HOP-92 NSCLC; -63.2% (active) in the experiment with NCI-H522 lung. The growth was 68.5% with A549/ATCC NSCLC; -90.5% (active) in the experiment on 786-0 renal; -73.5% (active) with COLO 205 colon; -91.8% (active) with DU-145 prostate; -21.6% (active) in the experiment on K-562 leukemia; -72.3% (active) in the experiment with MALME-3M melanoma. The growth in the experiment with MDA-MB-231 breast was -0.424% (active); with RXF 393 renal it was -56.8% (active); in the experiment on SF-268 CNS, -58.4% (active); with SF-295 CNS it was 66.6%; in the experiment with SF-539 CNS, -65.7% (active); in the experiment on UACC-257 melanoma it was -64% (active). Moreover, the growth in the experiment with M14 melanoma is -68.4% (active).
Consider `C=C1C(=O)O[C@H]2[C@H]1CC/C(COC(=O)NCc1nc3ccccc3[nH]1)=C\CC[C@@]1(C)O[C@@H]21`, for which the growth in the experiment with NCI-H322M lung was 112%; in the experiment on HOP-62 NSCLC, 95%; in the experiment with NCI-H460 lung it was 102%; with HOP-92 NSCLC it was 136%; with NCI-H522 lung, -43.9% (active); in the experiment with A549/ATCC NSCLC, 94.6%. The growth is 101% in the experiment on 786-0 renal; 18.8% with COLO 205 colon; 80.1% with DU-145 prostate; 24.7% with K-562 leukemia; 86.8% in the experiment with MALME-3M melanoma; 90.8% in the experiment with MDA-MB-231 breast. Also, the growth was 67.2% in the experiment on RXF 393 renal; 105% with SF-268 CNS; 106% with SF-295 CNS; 77.9% in the experiment with SF-539 CNS; 94.9% in the experiment on UACC-257 melanoma; 77.5% with M14 melanoma.
As to `CCSc1ccc(C2C(Br)C(=O)N2c2cc(OC)c(OC)c(OC)c2)cc1` (centres undefined), the growth with NCI-H226 lung was 50.2%; in the experiment on NCI-H322M lung it was 50.5%; in the experiment with HOP-62 NSCLC, 30%; with NCI-H460 lung it was 10.1%; with HOP-92 NSCLC it was 28.2%; in the experiment with NCI-H522 lung, 7.68% (active). For the same compound, the growth with A549/ATCC NSCLC is 18.2%; in the experiment with 786-0 renal, 8.1% (active); in the experiment on COLO 205 colon it was -38.5% (active); in the experiment with DU-145 prostate, 12.3%; in the experiment with K-562 leukemia, 8.26% (active); in the experiment with MALME-3M melanoma it was 70.1%. In addition, the growth is 19.7% with MDA-MB-231 breast; 2.05% (active) with RXF 393 renal; 38.7% in the experiment with SF-268 CNS; 15.7% in the experiment on SF-295 CNS; -1.17% (active) in the experiment with SF-539 CNS; 45.2% in the experiment on UACC-257 melanoma. Besides, the growth with M14 melanoma is 4.2% (active).
`CC(C)(C)CC(C)(C)Cc1ccc(OCCOCC[N+](C)(C)Cc2ccccc2)cc1`: the growth was 38.1% in the experiment on NCI-H226 lung; 70.6% with NCI-H322M lung; 66.1% in the experiment with HOP-62 NSCLC; 13.7% in the experiment on NCI-H460 lung; -7.72% (active) in the experiment with HOP-92 NSCLC; 9.27% (active) in the experiment on NCI-H522 lung. The growth was 71.8% in the experiment with A549/ATCC NSCLC; 44.5% in the experiment with 786-0 renal; -72.3% (active) in the experiment with COLO 205 colon; 53.4% with DU-145 prostate; 9.56% (active) in the experiment on K-562 leukemia; -40.2% (active) with MALME-3M melanoma. The growth with MDA-MB-231 breast was -26.7% (active); in the experiment on RXF 393 renal, 16.5%; in the experiment on SF-268 CNS it was 20.7%; in the experiment on SF-295 CNS it was 73.5%; with SF-539 CNS, 30.9%; with UACC-257 melanoma it was 2.66% (active). Also, the growth with M14 melanoma is 7.33% (active).
For the compound `COc1cc2c(Nc3ccc(NC(=O)Nc4ccc(Cl)c(C(F)(F)F)c4)c(Cl)c3)ncnc2cc1OCCCN1CCN(C)CC1`, the growth in the experiment on NCI-H226 lung was 73.9%; with NCI-H322M lung, 11.3%; in the experiment with HOP-62 NSCLC, -15% (active); with NCI-H460 lung, -70.4% (active); in the experiment on HOP-92 NSCLC it was 27%; with NCI-H522 lung, -60.4% (active). Besides, the growth in the experiment on A549/ATCC NSCLC was 20.8%; in the experiment on 786-0 renal, 6.31% (active); in the experiment on COLO 205 colon, -43.2% (active); with DU-145 prostate, 2.84% (active); in the experiment with K-562 leukemia, -61% (active); in the experiment with MALME-3M melanoma, -50.8% (active). In addition, the growth with MDA-MB-231 breast is -60.2% (active); in the experiment with RXF 393 renal it was -40.5% (active); with SF-268 CNS, 20.2%; in the experiment with SF-295 CNS it was -67.3% (active); with SF-539 CNS, -77.9% (active); in the experiment with UACC-257 melanoma it was 54.6%. Besides, in the experiment with M14 melanoma, the growth is 0.0561% (active).
As for `COc1cc(C(C)c2ccc3c(ccn3C)c2)cc(OC)c1OC` (centres undefined), the growth in the experiment with NCI-H322M lung was 42.8%; in the experiment on HOP-62 NSCLC, 29.4%; in the experiment with NCI-H460 lung, 2.89% (active); with HOP-92 NSCLC it was 48.2%; in the experiment with NCI-H522 lung, 11.3%; in the experiment with A549/ATCC NSCLC, 16.3%. For the same compound, the growth with 786-0 renal was 22.6%; in the experiment with DU-145 prostate, -15.3% (active); with K-562 leukemia, 6.54% (active); in the experiment on MALME-3M melanoma it was 68%; in the experiment with MDA-MB-231 breast it was 28.1%; in the experiment with RXF 393 renal, 53.1%. Moreover, the growth is 31.4% in the experiment on SF-268 CNS; 15.5% in the experiment on SF-295 CNS; -6.4% (active) in the experiment on SF-539 CNS; 61% in the experiment with UACC-257 melanoma; 11.3% in the experiment on M14 melanoma.
